Where “and” joins values, the source holds several entries; their conditions need not be identical. Identical values can stand only once. In all, about 16,000 compounds went through this assay and about 2,600 (16%) were called active. Another 20% or so got no clear call; they are omitted. Calls come from the whole dose curve; as a rule, active = well fitted curve in the direction sought with a large enough effect; inconclusive = small, poorly fitted or top-dose-only effect, or effect the other way; inactive = no such curve, though single readings can be large or run the other way. These entries were drawn from the full list.
Biological target: Cytochrome P450 2D6 (Homo sapiens) (UniProt P10635)
Assay: Cytochrome panel assay with activity outcomes
Details: recombinant CYP, pro-luciferin dealkylation, luminescence, p450-cyp2d6; series mostly up to 57.1 µM
% is set by controls: 0 for no effect and ±100 for the full control effect.

Chain of Cytochrome P450 2D6 (Homo sapiens) (P10635 whole entry, looked up): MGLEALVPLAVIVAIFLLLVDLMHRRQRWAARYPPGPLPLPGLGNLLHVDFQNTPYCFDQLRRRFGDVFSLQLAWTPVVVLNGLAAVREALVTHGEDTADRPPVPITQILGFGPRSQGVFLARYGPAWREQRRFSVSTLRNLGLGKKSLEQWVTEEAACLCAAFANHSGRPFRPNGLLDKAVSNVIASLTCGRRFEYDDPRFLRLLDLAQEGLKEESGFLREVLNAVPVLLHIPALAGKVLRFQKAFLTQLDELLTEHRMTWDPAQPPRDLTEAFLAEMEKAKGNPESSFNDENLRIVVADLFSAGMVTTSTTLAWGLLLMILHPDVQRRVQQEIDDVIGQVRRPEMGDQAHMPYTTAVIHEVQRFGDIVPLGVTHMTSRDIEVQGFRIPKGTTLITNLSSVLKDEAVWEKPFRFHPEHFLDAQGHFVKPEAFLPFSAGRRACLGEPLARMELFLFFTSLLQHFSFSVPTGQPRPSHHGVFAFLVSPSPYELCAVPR

AC50, inactive:
CCOC(=O)C1=C(N)Oc2ccc(Br)cc2[C@@H]1[C@@H](C#N)C(=O)OCC
CCCCOc1ccc(C(=O)N/C(=C\c2cccc([N+](=O)[O-])c2)C(=O)OCCC)cc1
CC(C)c1cccc2cc3c(nc12)-c1cccc(=O)n1C3
CCCCOC(=S)NC(=O)c1sc2ccccc2c1Cl
Cc1c(NC(=O)CSc2nnnn2C)c(=O)n(-c2ccccc2)n1C
CC(=O)c1ccc(-n2nnnc2SCC(=O)Nc2cccc(NC(=O)c3ccco3)c2)cc1
N#Cc1ccccc1-c1ccc2ncnc(N3CCNCC3)c2c1
O=C(Cc1ccc(Cl)cc1)N1CCN(C(=O)c2ccco2)CC1
O=[N+]([O-])c1ccc2nc(-c3ccc(Cl)cc3)n(OCc3ccccc3)c2c1
Cn1c2c(c(=O)n(C)c1=O)C(C(F)(F)F)(C(F)(F)F)N=C(c1ccc(Cl)cc1)N2
CCCCC1(C)NC(=O)c2c(C)sc(C(=O)OCC)c2N1 (stereo not drawn)
COc1cc(C)c(Br)cc1S(=O)(=O)NCc1ccccc1
C[C@H](Oc1ccccc1)C(=O)N[C@@H]1C(=O)N2[C@@H]1SC(C)(C)[C@@H]2C(=O)O
C=CCn1c(Cc2ccc(OC)cc2)nnc1SCC(=O)c1cccc([N+](=O)[O-])c1
CN(C)c1cc(=O)n2c(n1)SCCC2
COCCNC(=O)/C(C#N)=C/c1ccc(-c2ccc(OC)cc2[N+](=O)[O-])o1
C/C(CC(=O)Nc1cc(C)ccn1)=N\NC(=O)COc1cccc(C)c1
CCOC(=O)Nc1ccc2c(c1)N(C(=O)CCN1CCOCC1)c1ccccc1S2
N#CCCn1c(=O)cnc2cnc(N3CCOCC3)nc21
CSc1nc(Oc2ccc(=O)[nH]n2)nc(N(C)C)n1
CCOC(=O)c1ccc(NC(=O)COc2ccccc2OC)cc1
Cc1ccc(C(c2nnnn2CC2CCCO2)N2CCN(C(=O)c3ccco3)CC2)cc1 (stereo not drawn)
N#Cc1cccc(NC(=O)N2CC[C@@]3(CCCN(C(=O)c4ccco4)C3)C2)c1
CC(C)c1ccc(C2C(C#N)=C(N)N3C(=C2C#N)Sc2ccccc23)cc1 (stereo not drawn)
O=C(NN=C1C2CC3CC(C2)CC1C3)c1ccncc1
CSC1=N/C(=C\c2ccc(C)cc2)C(=O)S1
COc1ccc(-c2cc(C3CCN(c4cc(Cl)nc(N)n4)CC3)[nH]n2)cc1
CCOc1ccc(-n2c(N)c(C(=O)NCc3cccnc3)sc2=S)cc1
Cc1cc(NC(=O)c2cc(C(C)C)on2)no1
Cc1cc(C)n(-c2nc3ccccc3c(=O)n2OCc2ccc(Cl)cc2)n1
O=C(NCc1ccccc1)C(c1ccncc1)N(C(=O)c1csnn1)C1CC1 (stereo not drawn)
Cc1ccc(C(=O)c2ccc(CC(=O)O)n2C)cc1
CC1CN(C(NC(=O)C(C)(C)C)C(Cl)(Cl)Cl)CC(C)O1 (stereo not drawn)
CCOc1ccc(C(=O)O)cc1OC
COC(=O)Cc1cc(=O)n2[nH]c(C)c(-c3ccccc3)c2n1
Cc1ccc(S(=O)(=O)N(C)CC(=O)O/N=C(\N)c2ccccn2)cc1
CCOC(=O)c1c(N2C(=O)Nc3cc(Cl)c(Cl)cc3N2O)sc2c1CCCCC2
CC1CC(OCC(O)CN2CCN(Cc3ccccc3)CC2)CC(C)(C)C1 (stereo not drawn)
CC1(C)S[C@@H]2[C@H](NC(=O)[C@@H](N)c3ccccc3)C(=O)N2[C@H]1C(=O)O[C@H]1OC(=O)c2ccccc21
Cc1cc(NC(=O)CSc2nc3ccsc3c(=O)n2Cc2ccccn2)n[nH]1
CC1CCN(C(=O)Nc2ccc3nsnc3c2)CC1
Cc1ccc(C(=O)Nc2cccc(-c3cnc4ccccc4n3)c2)cc1

AC50, active:
Clc1ccc(-c2nnc(CCc3ccccc3)o2)c(Cl)c1 11.2 µM
Sc1ccc2ccccc2c1CNCc1ccccc1 1.26 µM
NC1CCN(c2cccc(Cl)n2)CC1 10 µM
C[N@@+]1(Cc2ccc(Cl)c(Cl)c2)CCC[C@@H]1c1ccc[n+](Cc2ccc(Cl)c(Cl)c2)c1 3.16 µM
COc1ccc(-c2csc3c2[N+]2=CCC=C2C3=O)cc1 3.16 µM
O=C(O)C=Cc1ccc(Cn2ccnc2)cc1 0.0794 µM
N#C/C(=C\c1ccc(N2CCCC2)c([N+](=O)[O-])c1)c1nc2ccccc2[nH]1 0.631 µM
C[C@H]1CC(C)(C)C[C@@](OCCN2CCCCC2)(c2ccccc2)C1 0.631 µM
CCc1ccc(CSc2nccn2-c2ccccc2)cc1 17.8 µM
CC(NC(=O)c1ccccc1)c1nc2ccccc2n1Cc1ccccc1F (stereo not drawn) 14.1 µM
Cc1cccc(OCCn2c(-c3ccco3)nc3ccccc32)c1 5.01 µM
O=C(CCNS(=O)(=O)c1cccs1)N1CCc2ccccc2C1 12.6 µM
Cc1ccc2c(c1)nnn2C1CCN(CC(=O)N2c3ccccc3CC2C)CC1 (stereo not drawn) 25.1 µM
O=C(NCCc1ccc(Cl)cc1)Nc1cccc(Cl)c1 0.891 µM
C[C@@H](CN1c2ccccc2Sc2ccccc21)N(C)C 2 µM and 316 nM

activity, negative = inhibition, inactive:
CO[C@H]1COC(=O)C/C=C\[C@H](C)COC(=O)[C@@H](OCc2ccccc2)/C=C\[C@@H]1C -13.9% [at 11.4 µM]
CC(C)C(=O)N[C@@H]1CCCN1C(=O)/C=C\c1ccccc1 -16.8% [at 11.4 µM]
CON(C)C(=O)c1nnc2c3ccccc3n(S(=O)(=O)c3ccc(C)cc3)c2n1 -3.04% [at 11.4 µM] and -5.32% [at 11.4 µM]
O=c1n(-c2ccccc2)c(=O)n2n1CC[C@H]1/C(=N\OCc3ccccc3)[C@H]3O[C@@H]3[C@@H](O)[C@@H]12 10.4% [at 11.4 µM]
COc1cc(C2SCCCCCCCCCCSC(c3ccc(O)c(OC)c3)SCCCCCCCCCCS2)ccc1O (stereo not drawn) 6.94% [at 11.4 µM]
CC(C)[C@]1(Cl)CC[C@@H]2[C@]3(C)CCC[C@@](C)(C(=O)O)[C@H]3C[C@H](Cl)[C@@]2(Cl)[C@H]1Cl 4.09% [at 11.4 µM]

— PubChem BioAssay AID1851 (National Center for Advancing Translational Sciences (NCATS), 2009)
